# Values without a mark were called inactive. Where a call stands in place of a potency, no number is given. For some assays here: Potency and affinity values are given separately. Active and inactive are the calls of the source. Unless noted, how the calls were made is not given here.
# Legend:
# [1] = antimalarial activity against Dd2 strain (AID 2302;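 active means growth inhibition above 50% at the single 2 µM test dose, taken to imply half-maximal potency below 2 µM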); conditions: P. falciparum Dd2 in RBCs, LDH growth readout, 72 h; at 2 µM; stronger effect = higher value
# [2] = human hepatoma cell viability loss – ATP luminescence, cytotoxicity control for P. falciparum antimalarial project, primary screen (AID 2303;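 active means inhibition above 50%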); conditions: HepG2 viability, 24-48 h, at 10 µM, stronger effect = higher value
# [3] = molecular target: L-lactate dehydrogenase (Plasmodium falciparum (isolate CDC / Honduras)) (UniProt Q27743); test: PfLDH activity inhibition – cell lysate, 3D7 strain, counter-screen for P. falciparum growth inhibition project (AID 2304); conditions: P. falciparum 3D7 crude extract, LDH APAD/NBT absorbance; at 2 µM; stronger effect = higher value
# [4] = inhibition of 3D7 malaria parasite growth – strain 3D7 (AID 2306); conditions: P. falciparum 3D7 erythrocytic growth, LDH absorbance, 72 h; at 2 µM; stronger effect = higher value
# [5] = molecular target: Calcium-dependent protein kinase 1 (Plasmodium falciparum (isolate 3D7)) (UniProt P62344); test: PfCDPK1 kinase inhibitors, biochemical, TCAMS library (AID 1159585; cut-off not given, nearly all actives have IC50 up to about 0.98 µM;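 further: inhibitors leave more ATP so luminescence rises with inhibition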); conditions: recombinant PfCDPK1, Kinase-Glo ATP depletion luminescence
# [6] = molecular target: Plasmodium falciparum protein kinase 6 (PK6, PF3D7_1337100) (UniProt Q8IDW1); test: PfPK6 kinase inhibitors, biochemical, TCAMS library (AID 1159586); conditions: recombinant PfPK6, Kinase-Glo ATP depletion luminescence
# [7] = molecular target: Protein kinase 7 (PK7), Plasmodium falciparum 3D7 (PF3D7_0213400) (UniProt Q7YTF7); test: inhibition of Plasmodium PK7 catalytic activity – biochemical, TCAMS antimalarial set, Kinase-Glo luminescence (AID 1159587); conditions: recombinant PfPK7, Kinase-Glo ATP depletion luminescence
# [8] = molecular target: Calcium-dependent protein kinase 4 (Plasmodium falciparum (isolate 3D7)) (UniProt Q8IBS5); test: PfCDPK4 kinase inhibitors, biochemical, TCAMS library (AID 1159588; cut-off not given, nearly all actives have IC50 up to about 0.91 µM); conditions: recombinant PfCDPK4, Kinase-Glo ATP depletion luminescence
# Chain of Calcium-dependent protein kinase 4 (Plasmodium falciparum (isolate 3D7)) (Q8IBS5 whole entry, looked up): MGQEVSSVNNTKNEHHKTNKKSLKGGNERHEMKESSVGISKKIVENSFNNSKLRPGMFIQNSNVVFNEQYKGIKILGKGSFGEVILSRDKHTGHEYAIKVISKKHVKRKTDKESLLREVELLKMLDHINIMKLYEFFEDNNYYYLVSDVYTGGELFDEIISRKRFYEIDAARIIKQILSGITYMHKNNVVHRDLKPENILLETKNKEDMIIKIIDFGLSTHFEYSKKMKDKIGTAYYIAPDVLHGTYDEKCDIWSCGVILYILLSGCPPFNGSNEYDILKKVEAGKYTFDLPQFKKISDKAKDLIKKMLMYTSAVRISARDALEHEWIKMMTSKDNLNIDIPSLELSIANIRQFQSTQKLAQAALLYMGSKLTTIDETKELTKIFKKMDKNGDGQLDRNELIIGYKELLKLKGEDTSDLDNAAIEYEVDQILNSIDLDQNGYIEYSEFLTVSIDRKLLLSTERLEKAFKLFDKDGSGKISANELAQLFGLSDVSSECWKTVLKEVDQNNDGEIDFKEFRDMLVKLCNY
# Chain of Plasmodium falciparum protein kinase 6 (PK6, PF3D7_1337100) (Q8IDW1 1-305): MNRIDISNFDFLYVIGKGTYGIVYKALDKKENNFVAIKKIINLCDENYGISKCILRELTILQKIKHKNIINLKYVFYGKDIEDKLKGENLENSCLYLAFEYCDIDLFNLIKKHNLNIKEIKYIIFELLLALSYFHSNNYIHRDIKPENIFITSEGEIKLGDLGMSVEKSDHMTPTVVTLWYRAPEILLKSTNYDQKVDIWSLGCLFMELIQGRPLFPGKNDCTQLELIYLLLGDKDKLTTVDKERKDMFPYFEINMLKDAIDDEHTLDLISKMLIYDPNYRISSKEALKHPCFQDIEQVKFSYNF
# Chain of Calcium-dependent protein kinase 1 (Plasmodium falciparum (isolate 3D7)) (P62344 whole entry, looked up): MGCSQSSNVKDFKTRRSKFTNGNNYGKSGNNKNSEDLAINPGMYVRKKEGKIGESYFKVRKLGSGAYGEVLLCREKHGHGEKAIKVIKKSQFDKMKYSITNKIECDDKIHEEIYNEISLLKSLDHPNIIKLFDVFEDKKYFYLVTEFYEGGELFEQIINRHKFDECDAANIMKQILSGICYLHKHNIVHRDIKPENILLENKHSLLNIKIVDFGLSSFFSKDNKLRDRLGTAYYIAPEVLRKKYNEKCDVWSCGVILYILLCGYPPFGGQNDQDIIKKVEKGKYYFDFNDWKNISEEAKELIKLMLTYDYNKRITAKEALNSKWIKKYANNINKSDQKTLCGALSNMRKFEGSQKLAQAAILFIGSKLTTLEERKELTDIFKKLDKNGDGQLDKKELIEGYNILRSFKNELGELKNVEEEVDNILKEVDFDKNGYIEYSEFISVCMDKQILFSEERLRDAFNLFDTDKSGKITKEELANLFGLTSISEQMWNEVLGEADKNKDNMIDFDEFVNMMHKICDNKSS
# Chain of Protein kinase 7 (PK7), Plasmodium falciparum 3D7 (PF3D7_0213400) (Q7YTF7 1-343): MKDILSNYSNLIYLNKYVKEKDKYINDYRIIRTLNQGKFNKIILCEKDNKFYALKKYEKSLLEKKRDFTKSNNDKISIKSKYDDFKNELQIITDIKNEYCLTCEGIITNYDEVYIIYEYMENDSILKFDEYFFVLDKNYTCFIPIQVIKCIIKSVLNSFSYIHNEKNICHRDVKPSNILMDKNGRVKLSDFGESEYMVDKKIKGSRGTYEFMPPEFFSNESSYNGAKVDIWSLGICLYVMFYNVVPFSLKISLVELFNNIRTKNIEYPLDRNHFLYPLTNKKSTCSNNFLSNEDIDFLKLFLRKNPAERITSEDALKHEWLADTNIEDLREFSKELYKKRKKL
# Chain of L-lactate dehydrogenase (Plasmodium falciparum (isolate CDC / Honduras)) (Q27743 whole entry, looked up): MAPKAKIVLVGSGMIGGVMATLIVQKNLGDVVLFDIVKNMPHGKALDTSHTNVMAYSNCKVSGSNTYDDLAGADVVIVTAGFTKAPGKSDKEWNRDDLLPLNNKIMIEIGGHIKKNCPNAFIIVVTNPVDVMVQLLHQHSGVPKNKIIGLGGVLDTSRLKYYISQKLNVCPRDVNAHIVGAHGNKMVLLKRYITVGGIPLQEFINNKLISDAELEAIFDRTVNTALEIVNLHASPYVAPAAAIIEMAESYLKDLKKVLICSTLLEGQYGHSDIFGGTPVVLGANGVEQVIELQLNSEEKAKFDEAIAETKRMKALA
Compound,growth inhibition [1],inhibition [2],inhibition [3],growth inhibition [4],outcome [5],outcome [6],outcome [7],outcome [8]
Nc1nc(N)c2c(ccc3ccccc32)n1,20%,60% (active),-1%,98% (active),inactive,inactive,inactive,inactive
CC(=O)N1N=C(c2ccccc2)Sc2c1nc(-c1ccc(Cl)cc1)n2C(C)=O,18%,-1%,0%,94% (active),inactive,inactive,inactive,inactive
C=CCn1cc(C2CCN(CCCCNC(=O)c3sc(-c4ccc(C(F)(F)F)cc4)nc3CO)CC2)c2cc(OC)ccc21,4%,40%,4%,91% (active),inactive,inactive,inactive,inactive
Cc1cc(NN=Cc2ccccc2[N+](=O)[O-])c2ccc(F)cc2n1,100% (active),32%,-4%,101% (active),inactive,inactive,inactive,inactive
N#Cc1ccccc1S(=O)(=O)N1CCCC(CNC(=O)[C@H](CC2CCCCC2)NC(=O)c2cc3ccccc3s2)C1 (stereo not given in full),92% (active),9%,-2%,97% (active),inactive,inactive,inactive,inactive
CCC1(C)N=C(N)N=C(N)N1c1ccccc1 (stereo not given),-2%,6%,0%,98% (active),inactive,inactive,inactive,inactive
NCc1ccc(-c2cccc(CNC3CCN(Cc4ccccc4)CC3)c2)cc1,50% (active),24%,-7%,100% (active),inactive,inactive,inactive,inactive
COc1ccc(CNC2CCN(C)CC2)cc1-c1ccc(S(=O)(=O)NCc2ccccc2)s1,101% (active),62% (active),0%,101% (active),inactive,inactive,inactive,inactive
COc1ccc(C=NNc2cc(C)nc3ccc(C)cc23)c2ccccc12,55% (active),28%,4%,94% (active),inactive,inactive,inactive,inactive
N#Cc1cccc(CN2CCCN(Cc3ccc(C(=O)Nc4ccc(Cl)cc4)cc3)CC2)c1,21%,48%,1%,98% (active),inactive,inactive,inactive,inactive
CC1CN(Cc2ccc(-c3ccc(-c4nc5ccc(F)cc5[nH]4)s3)cc2)CC(C)O1 (stereo not given),89% (active),35%,-10%,88% (active),inactive,inactive,inactive,inactive
COC(=O)c1ccccc1COc1ccc(CC2(NC(=O)[C@H](Nc3ccc(C#N)c4ccccc34)C(C)(C)C)CCCC2)cc1,82% (active),1%,2%,95% (active),inactive,inactive,inactive,inactive
O=C(Nc1cccc(C(F)(F)F)c1)c1cc([N+](=O)[O-])cc2cn[nH]c12,69% (active),60% (active),3%,101% (active),inactive,inactive,inactive,inactive
CCN(CCCN1CCCCC1)c1nc(C)cc(Nc2ccc(Cl)cc2)n1,92% (active),30%,3%,98% (active),inactive,inactive,inactive,inactive
CC(O)C1CCCCN1C(=O)c1cccc(-c2ccc(-c3nc4ccc(F)cc4[nH]3)cc2)c1 (stereo not given),99% (active),46%,-6%,101% (active),inactive,inactive,inactive,inactive
N#Cc1cccc(C(=O)Nc2cccc(-c3ccc(C(=O)NCCCN4CCOCC4)cc3)c2)c1,21%,21%,-8%,96% (active),inactive,inactive,inactive,inactive
CCCC(C)NC(=O)[C@H](CC1CCCCC1)NC(=O)c1ccc(O)c(-c2cccc(C(F)(F)F)c2)c1 (stereo not given in full),98% (active),-5%,5%,100% (active),inactive,inactive,inactive,inactive
Cc1ccc(S(=O)Cc2ccc(Cl)cc2)cc1 (stereo not given),5%,8%,-2%,98% (active),inactive,inactive,inactive,inactive
Cc1cc(C2CCN(CCCCNC(=O)c3ccc(NC(=O)c4ccc(Cl)cc4)cc3)CC2)c(C)cc1OCc1nccn1C,98% (active),18%,-2%,100% (active),inactive,inactive,inactive,inactive
CN(C)c1ccc(N2C(N)=NC(N)=NC23CCCC3)cc1,0%,1%,-2%,97% (active),inactive,inactive,inactive,inactive

Compound,growth inhibition [1],inhibition [2],inhibition [3],growth inhibition [4],outcome [5],outcome [6],outcome [7],outcome [8]
COc1ccc(-c2ccc(NC(=O)c3ccc(C#N)cc3)cc2)cc1CN(C)CCN(C)C,58% (active),28%,2%,96% (active),inactive,inactive,inactive,inactive
CCOc1cc(C(=O)Nc2cccnc2)cc(Br)c1OCCC(C)C,51% (active),4%,1%,88% (active),inactive,inactive,inactive,inactive
OC(CNCc1ccccc1Oc1ccccc1)c1cccc(C(F)(F)F)c1 (stereo not given),98% (active),-1%,10%,104% (active),inactive,inactive,inactive,inactive
CC[C@@]1(O)C(=O)OCc2c1cc1n(c2=O)Cc2c-1nc1cc3c(cc1c2CN1CCN(C)CC1)OCCO3,97% (active),79% (active),1%,98% (active),inactive,inactive,inactive,inactive
O=C(COc1ccccc1Cc1ccccc1)Nc1cc(Cl)ccc1-n1cncn1,93% (active),5%,-2%,92% (active),inactive,inactive,inactive,inactive
O=C(NC1CCN(Cc2ccc(O)cc2)CC1)c1ccc(Cl)c(Cl)c1,3%,1%,4%,95% (active),inactive,inactive,inactive,inactive
Cc1cccc2[nH]c(-c3ccc(-c4cccc(CNCCNC(=O)c5ccnn5C)c4)cc3)nc12,92% (active),17%,-4%,100% (active),inactive,inactive,inactive,inactive
CC(CN(C)C)C(=O)Nc1ccc(-c2csc(-c3nc4ccccc4[nH]3)c2)cc1 (stereo not given),19%,28%,-4%,84% (active),inactive,inactive,inactive,inactive
O=[N+]([O-])c1cccc(CNCC2CCN(Cc3ccc(C(F)(F)F)cc3)CC2)c1,23%,7%,2%,101% (active),inactive,inactive,inactive,inactive
Cc1ccc2nc(C)cc(NN=Cc3ccccc3[N+](=O)[O-])c2c1,100% (active),5%,-1%,102% (active),inactive,inactive,inactive,inactive
CN(C)c1ccc(C=CC(=O)NC(=O)c2ccccc2O)cc1,97% (active),6%,-1%,92% (active),inactive,inactive,inactive,inactive
CCCOc1ccc(-c2nonc2NC(=O)c2cccc(OC)c2)cc1OCCC,100% (active),18%,0%,94% (active),inactive,inactive,inactive,inactive
CCNc1cc(C(=O)N[C@@H](Cc2ccccc2)[C@H](O)CNC(C)CC(C)C)c(F)c(N2CCCCS2(=O)=O)c1 (stereo not given in full),66% (active),6%,4%,95% (active),inactive,inactive,inactive,inactive
CC(=O)Oc1c(C2CCN(CCCCNC(=O)c3ccc(-c4ccc(C#N)cc4)cc3)CC2)ccc2c1CCCC2,52% (active),21%,3%,88% (active),inactive,inactive,inactive,inactive
Nc1cnc(C#Cc2cc3ncnc(N(CCN4CCOCC4)c4ccc(OCc5cccc(F)c5)c(Cl)c4)c3s2)cn1,57% (active),-8%,-9%,87% (active),inactive,inactive,inactive,inactive
C=CCn1c(Sc2ccc(C#N)c([N+](=O)[O-])c2)nnc1-c1cc(OC)cc(OC)c1,84% (active),12%,0%,96% (active),inactive,inactive,inactive,inactive
COc1ccc(C#Cc2ccc(-c3c(C)[nH]c(C)c(Cl)c3=O)cc2)cc1,97% (active),-6%,2%,97% (active),inactive,inactive,inactive,inactive
Cn1nccc1C(=O)NCCNCc1ccc(-c2cccc(-c3nc4ccccc4[nH]3)c2)cc1,87% (active),35%,2%,101% (active),inactive,inactive,inactive,inactive
O=C(c1ccc(-c2cccc(-c3nc4ccc(C(F)(F)F)cc4[nH]3)c2)cc1)N1CCCCC1CN1CCC(O)C1 (stereo not given),98% (active),29%,-11%,100% (active),inactive,inactive,inactive,inactive
N#Cc1ccc(N(CCOc2ccc(Cl)c(F)c2)Cc2ccccc2C(F)(F)F)cc1C(F)(F)F,43%,17%,-2%,101% (active),inactive,inactive,inactive,inactive

# — PubChem BioAssay
